In general, AC50 refers to the concentration giving half of the maximal activity seen.

Consider 20 molecules from PubChem BioAssay (EPA / NIEHS).

Common to all, as to settings: mRNA level, 48 h; actives raise or lower the signal
Read-out in assay [1]: Lipase C (LIPC), LIPC (gene 3990)
The assay is described as follows: LTEA_HepaRG_LIPC: Life Technologies and Expression Analysis (LTEA) Assay for Lipase C (LIPC) using HepaRG (AID 2283514). The method, boiled down:
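Read-out is LIPC transcript level by TaqMan qRT-PCR, normalized to three housekeeping genes, after 48 h chemical treatment of human HepaRG liver cells. Curves span eight concentrations topping at 100 uM; activity in either direction scored relative to 0.5% DMSO.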

Read-out in assay [2]: Lipoprotein lipase (LPL), LPL (gene 4023)
The assay is described as follows: LTEA_HepaRG_LPL: Life Technologies and Expression Analysis (LTEA) Assay for Lipoprotein lipase (LPL) using HepaRG (AID 2283515). Summed up: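 Read-out is LPL transcript level by qRT-PCR, normalized to three housekeeping genes and fitted bidirectionally against the DMSO control. Human HepaRG cells received chemicals for 48 h at up to 100 uM.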

Read-out in assay [3]: MicroRNA 122 (MIR122), gene 406906
As to the kind of experiment: LTEA_HepaRG_MIR122: Life Technologies and Expression Analysis (LTEA) Assay for MicroRNA 122 (MIR122) using HepaRG (AID 2283516). Note: the transcript read is the microRNA miR-122. Summed up:
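HepaRG plated 48 h, switched to serum-free induction medium, then treated in duplicate for 48 h (100 uM top, half-log steps, 0.5% DMSO vehicle). RNA isolated, qRT-PCR performed, concentration-response fitted both directions relative to DMSO.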

Read-out in assay [4]: matrix metalloproteinase-10 (MMP10), MMP10 (gene 4319)
As to the kind of experiment: LTEA_HepaRG_MMP10: Life Technologies and Expression Analysis (LTEA) Assay for matrix metalloproteinase-10 (MMP10) using HepaRG (AID 2283517). The method, boiled down: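 Gain or loss of MMP10 mRNA is fitted relative to the 0.5% DMSO vehicle. The human hepatic line HepaRG receives a 48-hour serum-free exposure, in duplicate, with a maximum concentration of 100 uM.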

Read-out in a further assay: MYC, MYC (gene 4609)
As to the kind of experiment: LTEA_HepaRG_MYC: Life Technologies and Expression Analysis (LTEA) Assay for MYC using HepaRG (AID 2283518). The method, boiled down:
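Cells are thawed, plated and cultured 48 h, then treated for 48 h with test chemicals (eight half-log concentrations from 100 uM, 0.5% DMSO vehicle). RNA is isolated and MYC expression quantified by qRT-PCR against three housekeeping genes.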

Read-out in assay [5]: matrix metalloproteinase-3 (MMP3), MMP3 (gene 4314)
As to the kind of experiment: LTEA_HepaRG_MMP3: Life Technologies and Expression Analysis (LTEA) Assay for matrix metalloproteinase-3 (MMP3) using HepaRG (AID 2283519). Summed up: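 HepaRG, human; 48 h dosing, 8 conc. (max 100 uM, half-log), duplicate, 0.5% DMSO. Readout: MMP3 transcript by Fluidigm TaqMan qRT-PCR, ACTB/GAPDH/POLR2A-normalised. Gain or loss fitted vs DMSO.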

Read-out in assay [6]: Paternally Expressed 10 (PEG10), PEG10 (gene 23089)
As to the kind of experiment: LTEA_HepaRG_PEG10: Life Technologies and Expression Analysis (LTEA) Assay for Paternally Expressed 10 (PEG10) using HepaRG (AID 2283520). The method, boiled down:
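HepaRG, 48 h post-plating → serum-free induction medium → 48 h chemical exposure (duplicate, 8-pt, max 100 uM, half-log, 0.5% DMSO) → lysis in RLT → TaqMan qRT-PCR for PEG10, ACTB/GAPDH/POLR2A normalisation.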

Read-out in assay [7]: Nuclear factor NF-kappa-B p105 subunit (Homo sapiens) (UniProt P19838)
As to the kind of experiment: LTEA_HepaRG_NFKB1: Life Technologies and Expression Analysis (LTEA) Assay for Nuclear Factor Kappa B Subunit 1 (NFKB1) using HepaRG (AID 2283521). Summed up:
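Differentiated human HepaRG cells in serum-free induction medium with 0.5% DMSO were exposed for 48 h to eight half-log concentrations, top 100 uM, in duplicate. NFKB1 mRNA measured by Fluidigm TaqMan qRT-PCR, normalised to ACTB, GAPDH and POLR2A; bidirectional fit versus DMSO.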

Read-out in assay [8]: Protein phosphatase 2A (PPP2R4), PTPA (gene 5524)
As to the kind of experiment: LTEA_HepaRG_PPP2R4: Life Technologies and Expression Analysis (LTEA) Assay for Protein phosphatase 2A (PPP2R4) using HepaRG (AID 2283522). Summed up: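 Readout is PPP2R4 transcript level by microfluidic qRT-PCR after 48 h chemical treatment of human HepaRG liver cells. Concentrations spanned 100 uM downward in half-log steps; gain or loss of signal was fitted relative to DMSO.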

Read-out in assay [9]: Phosphatase and tensin (PTEN), PTEN (gene 5728)
The assay is described as follows: LTEA_HepaRG_PTEN: Life Technologies and Expression Analysis (LTEA) Assay for Phosphatase and tensin (PTEN) using HepaRG (AID 2283523). The method, boiled down:
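Read-out is PTEN transcript level by multiplexed TaqMan qRT-PCR after 48 h chemical treatment of human HepaRG cultures in serum-free induction medium. Concentrations spanned 100 uM downward in half-log steps, 0.5% DMSO throughout; activity fitted in both directions against vehicle.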

Structures are written as SMILES. Calls of active or inactive are those of the source. Rule for the calls: active = hit-call score of the fitted dose curve at least 0.9, where 1 is the maximum; inactive = score below 0.9.

Sequence of Nuclear factor NF-kappa-B p105 subunit (Homo sapiens) (P19838 whole entry, looked up): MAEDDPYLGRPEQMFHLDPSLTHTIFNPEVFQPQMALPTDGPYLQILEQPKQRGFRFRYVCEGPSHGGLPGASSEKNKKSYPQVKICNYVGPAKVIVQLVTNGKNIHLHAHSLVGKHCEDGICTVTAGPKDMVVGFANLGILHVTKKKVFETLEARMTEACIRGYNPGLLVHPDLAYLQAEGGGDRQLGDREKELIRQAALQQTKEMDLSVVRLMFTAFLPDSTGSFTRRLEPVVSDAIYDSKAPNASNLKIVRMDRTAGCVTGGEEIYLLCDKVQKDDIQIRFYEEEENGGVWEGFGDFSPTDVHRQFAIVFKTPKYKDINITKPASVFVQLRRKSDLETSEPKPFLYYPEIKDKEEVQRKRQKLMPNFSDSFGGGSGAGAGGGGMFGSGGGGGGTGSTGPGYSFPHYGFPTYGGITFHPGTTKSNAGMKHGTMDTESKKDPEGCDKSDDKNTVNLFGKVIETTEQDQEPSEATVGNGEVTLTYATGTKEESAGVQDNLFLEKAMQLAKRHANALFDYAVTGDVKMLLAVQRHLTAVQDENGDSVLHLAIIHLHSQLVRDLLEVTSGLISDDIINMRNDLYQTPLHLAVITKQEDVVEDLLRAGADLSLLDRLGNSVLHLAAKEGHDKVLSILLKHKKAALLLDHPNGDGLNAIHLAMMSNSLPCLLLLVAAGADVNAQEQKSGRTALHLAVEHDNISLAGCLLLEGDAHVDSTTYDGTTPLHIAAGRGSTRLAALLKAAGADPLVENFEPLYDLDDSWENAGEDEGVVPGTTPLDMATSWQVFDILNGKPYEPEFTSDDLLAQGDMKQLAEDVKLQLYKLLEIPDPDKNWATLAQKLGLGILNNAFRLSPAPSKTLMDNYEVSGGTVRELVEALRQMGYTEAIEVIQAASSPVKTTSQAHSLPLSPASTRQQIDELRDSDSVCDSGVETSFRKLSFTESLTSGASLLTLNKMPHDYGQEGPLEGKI

On to `Cc1ccc(N)cc1`, for which the outcome in [1] was “inactive”; in assay [2], “inactive”; in assay [3], “inactive”; in assay [4] it was “inactive”; in the assay with MYC, MYC (gene 4609) it was “inactive”; in assay [5] it was “inactive”. Further, the outcome in assay [6], in assay [7], in assay [8] and in assay [9] was inactive.
Take `CCN(CC)N=O`: the outcome in [1] was “inactive”; in assay [2], “inactive”; in [3], “inactive”; in assay [4], “inactive”; in the assay with MYC, MYC (gene 4609), “inactive”; in assay [5], “inactive”. The molecule was called inactive in assay [6], in assay [7] and in assay [8].
For `CCCSC(=O)N(CCC)CCC`, the outcome in assay [1] is “inactive”; in assay [2] it was “inactive”; in assay [3] it was “inactive”; in [4], “inactive”; with MYC, MYC (gene 4609), “inactive”; in [5] it was “inactive”. Also, the outcome in [6], in assay [7] and in assay [8] was inactive.
Turning to `O=C(Oc1ccc(Br)cc1)N1CCN2CCC1CC2`, the outcome in assay [1] is “inactive”; in [3] it was “inactive”; in assay [4], “inactive”; with MYC, MYC (gene 4609) it was “inactive”; in assay [5], “inactive”; in assay [6], “inactive”. For the same molecule, the result in assay [7] and in assay [8] was inactive. In addition, in assay [2], the AC50 is 74.4 µM (active).
Take `CCC[CH2][Sn]([Cl])([CH2]CCC)[CH2]CCC`: the AC50 in assay [1] was 1.46 µM (active); in assay [3], 12.8 µM (active); in assay [4], 1.73 µM (active); in assay [5], 1.87 µM (active); in assay [7], 9.07 µM (active). Further, the outcome in assay [2] is “inactive”; in the assay with MYC, MYC (gene 4609), “inactive”; in assay [6], “inactive”; in assay [8], “inactive”.
For `CO[C@@H]1[C@H](OC(=O)NC(=O)CCl)CC[C@]2(CO2)[C@H]1[C@@]1(C)O[C@@H]1CC=C(C)C`, the outcome in assay [1] is “inactive”; in assay [2] it was “inactive”; in [3], “inactive”; in assay [4] it was “inactive”; with MYC, MYC (gene 4609), “inactive”; in assay [5], “inactive”. In addition, the result in [6], in [7] and in [8] was inactive.
Regarding `CC(C)(O)c1cnn2c(-c3ccc(F)c(-c4c(F)cccc4C#N)c3)cnc2n1`, the values for the AC50 in assay [1] and in assay [3] were 2.9 µM (active) and 13.1 µM (active), respectively. For the same molecule, the outcome is “inactive” in assay [2]; “inactive” in [4]; “inactive” with MYC, MYC (gene 4609); “inactive” in assay [5]; “inactive” in assay [6]; “inactive” in assay [7]. For the same molecule, the result in assay [8] and in [9] was inactive.
As to `O=[N+]([O-])C(Br)(CO)CO`, the outcome in assay [1] was “inactive”; in assay [2], “inactive”; in assay [3] it was “inactive”; in [4], “inactive”; with MYC, MYC (gene 4609), “inactive”; in assay [5], “inactive”. Also, the outcome in [6], in assay [7], in [8] and in assay [9] was inactive.
Consider `Clc1ccc(C(c2ccc(Cl)cc2)C(Cl)Cl)cc1`, for which the outcome is “inactive” in assay [1]; “inactive” in assay [2]; “inactive” in assay [3]; “inactive” in [4]; “inactive” in the assay with MYC, MYC (gene 4609); “inactive” in assay [5]. The molecule was classed as inactive in assay [6], in assay [7], in assay [8] and in [9].
Consider `Nc1ccc(Oc2ccc(N)cc2)cc1`, for which the outcome in assay [1] is “inactive”; in assay [2], “inactive”; in assay [3], “inactive”; in assay [4] it was “inactive”; with MYC, MYC (gene 4609) it was “inactive”; in assay [5], “inactive”. Besides, the molecule was called inactive in [6], in [7], in [8] and in [9].
In the case of `CN(C)[C@@H]1C(=O)C(C(N)=O)=C(O)[C@@]2(O)C(=O)C3=C(O)c4c(O)cccc4[C@@](C)(O)[C@H]3C[C@@H]12`, the outcome in assay [1] was “inactive”; in assay [2] it was “inactive”; in assay [3], “inactive”; in assay [4], “inactive”; with MYC, MYC (gene 4609) it was “inactive”; in assay [5], “inactive”. The outcome in assay [6], in assay [7], in assay [8] and in assay [9] was inactive.
With `OCCCBr`, the outcome was “inactive” in [1]; “inactive” in assay [2]; “inactive” in assay [3]; “inactive” in assay [4]; “inactive” in the assay with MYC, MYC (gene 4609); “inactive” in [5]. Further, the outcome in assay [6], in assay [7], in assay [8] and in assay [9] was inactive.
For `COP(=S)(OC)SCN1C(=O)c2ccccc2C1=O`, the outcome in assay [1] is “inactive”; in assay [2] it was “inactive”; in [3], “inactive”; in [4], “inactive”; with MYC, MYC (gene 4609), “inactive”; in assay [5], “inactive”. The call in [6], in assay [7], in [8] and in assay [9] was inactive.
With `C=CCc1ccc2c(c1)OCO2`, the outcome is “inactive” in assay [1]; “inactive” in [2]; “inactive” in assay [3]; “inactive” in assay [4]; “inactive” with MYC, MYC (gene 4609); “inactive” in assay [5]. The call in assay [6], in assay [7], in assay [8] and in [9] was inactive.
As to `CC(C)(OOC(C)(C)c1ccccc1)c1ccccc1`, the outcome in [1] is “inactive”; in assay [2], “inactive”; in [3], “inactive”; in assay [4] it was “inactive”; in the assay with MYC, MYC (gene 4609), “inactive”; in [5], “inactive”. Also, the result in assay [6], in assay [7], in assay [8] and in assay [9] was inactive.
Turning to `Clc1ccccc1Cl`, the outcome was “inactive” in assay [1]; “inactive” in [2]; “inactive” in assay [3]; “inactive” in [4]; “inactive” with MYC, MYC (gene 4609); “inactive” in [5]. The outcome in assay [6], in [7], in assay [8] and in assay [9] was inactive.
Consider `Oc1ccc2ccc3cccc4ccc1c2c34`, for which the outcome in [1] was “inactive”; in assay [2] it was “inactive”; in assay [3], “inactive”; in assay [4] it was “inactive”; in the assay with MYC, MYC (gene 4609) it was “inactive”; in [5] it was “inactive”. In addition, the result in assay [6], in [7], in assay [8] and in [9] was inactive.
Consider `Cc1cc(N=Nc2ccccc2C)ccc1N`, for which the AC50 in assay [1] was 3.22 µM (active); in assay [2], 4.4 µM (active); in assay [3] it was 3.67 µM (active); with MYC, MYC (gene 4609), 5.49 µM (active); in assay [5], 12.2 µM (active); in assay [6], 4.04 µM (active). The AC50 in assay [8] was 2.35 µM (active); in [9], 4.12 µM (active). In addition, the outcome in assay [4] and in assay [7] was inactive.
In the case of `N#CC(Br)(Br)C(N)=O`, the outcome was “inactive” in [1]; “inactive” in assay [2]; “inactive” in assay [3]; “inactive” in [4]; “inactive” with MYC, MYC (gene 4609); “inactive” in assay [5]. In addition, the molecule was classed as inactive in assay [6], in assay [7], in assay [8] and in assay [9].
Consider `[O-][Cl+]O`, for which the outcome in assay [1] was “inactive”; in assay [2] it was “inactive”; in assay [3], “inactive”; in [4], “inactive”; with MYC, MYC (gene 4609), “inactive”; in assay [5], “inactive”. For the same molecule, the outcome in assay [6], in [7], in assay [8] and in [9] was inactive.
